Records with an inconclusive call do not appear. The source made the active and inactive calls. Unless noted, calls come from the whole dose curve; as a rule, active = well fitted curve in the direction sought with a large enough effect; inconclusive = small, poorly fitted or top-dose-only effect, or another doubt; inactive = no such curve, though single readings can be large; an effect the other way counts as inactive or inconclusive.
Columns and labels:
[1] = Cytotoxicity counterscreen for NFkB agonists and antagonists (AID 624476); conditions: NFkB reporter cell line viability counterscreen; series mostly up to 46.1 µM;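 note: cells exposed to compound for 48 hours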; note: potency is the fitted concentration of half-maximal effect
[2] = qHTS Assay for Identification of Small Molecule Antagonists for NFkB Signaling Pathway. (AID 624479; calls by dose curve;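 note: pathway stimulated with TNF alpha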; note: potency is the fitted concentration of half-maximal effect); conditions: NFkB pathway reporter cell assay, antagonist mode; series mostly up to 38.3 µM
[3] = Cell Proliferation Assay against the HBL1 Cell Line (AID 651646); conditions: HBL1 DLBCL cells; at 46.1 µM (top of the series) unless noted;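 note: cells exposed to compound for 48 h before reading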
Procedure, shortened: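 CellTiter-Glo luminescence after 48 h compound exposure at 37C gives percent activity, with DMSO as 100% and 9.2 uM bortezomib final as 0%. Cells: 500 log-phase HBL1 per well, RPMI plus 5% FBS.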

[4] = Cell Proliferation Assay against the TMD8 Cell Line (Caspase readout at 16 hrs) (AID 651712); conditions: TMD8 lymphoma cells, caspase activation luminescence; series mostly up to 46.1 µM; note: potency is the fitted concentration of half-maximal effect;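 for caspase activation: 0% = DMSO and 100% = 9.2 µM bortezomib caspase activation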
Procedure, shortened: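 Caspase-Glo luminescence measured apoptosis after a 16 h, 37 C compound exposure of TMD8 cells (500 cells/well, 5% FBS RPMI). DMSO set 0% and bortezomib at 9.2 uM final set 100% activity.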

[5] = Cell Proliferation Assay against the TMD8 Cell Line (Caspase readout at 8 hrs) (AID 651713); conditions: TMD8 lymphoma cells, caspase activation luminescence; series mostly up to 46.1 µM;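 note: 0% = DMSO and 100% = 9.2 µM bortezomib caspase signal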
Procedure, shortened: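 Apoptosis read-out: Caspase-Glo luminescence after 8 h compound exposure of TMD8 lymphoma cells at 37C, 5% CO2. Signals were normalized as percent activity between DMSO and bortezomib (9.2 uM final) controls.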

Structure (SMILES)	Potency [1]	Potency [2]	viability, percent of control [3] [%]	Potency [4]	Potency [5]
N#Cc1ccc(NC(=O)Nc2ccccc2Br)c2n[nH]nc12	inactive	inactive	69.7	inactive	inactive
O=c1cc(CN2CCOCC2)occ1OCCCCCSc1ccnc2cc(C(F)(F)F)ccc12			20.4		
c1ccc2c(-c3cnn4cc(-c5ccc(N6CCNCC6)cc5)cnc34)ccnc2c1		18.8 µM (active)	3.84		
COc1cc(Nc2ncc(F)c(Nc3ccc4c(n3)NC(=O)C(C)(C)O4)n2)cc(OC)c1OC	13.2 µM (active)		56.6	inactive	inactive
CN(C)C1CCN(C(=O)c2ccc(NC(=O)Nc3nc(N4CCOCC4)nc(N4CCOCC4)n3)cc2)CC1	0.0743 µM (active)	inactive	26.9	6.62 µM (active)	
O=C(O)CCC1CCC(c2cc(F)ccc2F)(S(=O)(=O)c2ccc(Cl)cc2)CC1 (centres undefined)	inactive	inactive	95.2	inactive	inactive
O=C1C(Cl)=C(NCCN2CCOCC2)C(=O)c2ncccc21	2.35 µM (active)	2.11 µM (active)	2.09	inactive	inactive
CC(=O)N(C)C1(c2ccccc2)CCN(CCC[C@]2(c3ccc(Cl)c(Cl)c3)CCCN(C(=O)c3ccccc3)C2)CC1	23.5 µM (active)		1.69	11.8 µM (active)	

Source: PubChem BioAssay (NCATS)
